This note sets out measurements from the supplement of paper PMC9950053.

Where a name gives a salt, the structure may show the parent alone.

The subject of this experiment is Danio rerio larvae (5 dpf). Briefly: 1-h baseline activity (% time moving, periods 1-6) minus DMSO control (percentage points); higher = more locomotor activity than DMSO larvae. To be noted: 10 µM; exposure time: 3 h pre-incubation + 3 h imaging. The protocol: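 Wild-type 5 dpf zebrafish larvae (n=48 per drug, 96-well plates, 28.5 °C) were exposed to Tocris FDA-approved library compounds at 10 µM (0.1% DMSO) for 3 h before and 3 h during imaging. Images were taken every 6 s during visual and acoustic stimuli, and larvae were tracked with Z-LaP Tracker. Each measure is the treated-group mean minus the DMSO control mean (n=844), in percentage points. This mapping covers compounds with 5-character plate codes.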
Take `NC(=O)OCC(COC(N)=O)c1ccccc1` [Felbamate]: the 1-h baseline activity was -2.82.
Next, `CNC(=O)c1cc(Oc2ccc(NC(=O)Nc3ccc(Cl)c(C(F)(F)F)c3)cc2)ccn1` [Sorafenib]: -0.439; `N#C[C@@H]1C[C@@H]2C[C@@H]2N1C(=O)[C@@H](N)C12CC3CC(CC(O)(C3)C1)C2` [Saxagliptin hydrochloride]: 2.3.
Consider `COc1cc([C@@H]2c3cc4c(cc3[C@@H](O[C@@H]3O[C@@H]5CO[C@@H](C)O[C@H]5[C@H](O)[C@H]3O)[C@H]3COC(=O)[C@H]23)OCO4)cc(OC)c1O` [Etoposide], for which the 1-h baseline activity was 4.86.
As for `COc1cc(N)c(Cl)cc1C(=O)NC1CCN(CCCOc2ccc(F)cc2)CC1OC` (configuration not stated) [Cisapride], the 1-h baseline activity is -0.963.
On to `C[C@H]1O[C@H](O[C@H]2[C@H](O)[C@@H](O)[C@@H](O[C@H]3[C@H](O)[C@@H](O)C(O)O[C@@H]3CO)O[C@@H]2CO)[C@H](O)[C@@H](O)[C@@H]1N[C@H]1C=C(CO)[C@@H](O)[C@H](O)[C@H]1O` (some centres not stated) [Acarbose], for which the 1-h baseline activity was -1.61.
On to `O=c1n(CCCN2CCN(c3cccc(Cl)c3)CC2)nc2ccccn12` [Trazodone hydrochloride], for which the 1-h baseline activity was -3.8.
`CNS(=O)(=O)Cc1ccc2[nH]cc(CCN(C)C)c2c1` [Sumatriptan succinate]: the 1-h baseline activity is 9.45.
`CCCC1O[C@@H]2C[C@H]3[C@@H]4CCC5=CC(=O)C=C[C@]5(C)[C@H]4[C@@H](O)C[C@]3(C)[C@]2(C(=O)CO)O1` (some centres not stated) [Budesonide]: the 1-h baseline activity worked out at 3.74.
On to `COc1cc2nccc(Oc3ccc(NC(=O)C4(C(=O)Nc5ccc(F)cc5)CC4)cc3)c2cc1OC`, for which the 1-h baseline activity was determined as 15.1.
Next, `NS(=O)(=O)c1cc2c(cc1Cl)NC(C1CC3C=CC1C3)NS2(=O)=O` (configuration not stated) [Cyclothiazide]: 0.814.
In the case of `CC(C)OC(=O)C(C)(C)Oc1ccc(C(=O)c2ccc(Cl)cc2)cc1` [Fenofibrate], the 1-h baseline activity was found to be 6.92.
`CC[C@H]1OC(=O)[C@H](C)[C@@H](O[C@H]2C[C@@](C)(OC)[C@@H](O)[C@H](C)O2)[C@H](C)[C@@H](O[C@@H]2O[C@H](C)C[C@H](N(C)C)[C@H]2O)[C@](C)(O)C[C@@H](C)CN(C)[C@H](C)[C@@H](O)[C@]1(C)O` [Azithromycin]: the 1-h baseline activity was -12.
As to `CN(C)CCc1c[nH]c2ccc(C[C@H]3COC(=O)N3)cc12` [Zolmitriptan], the 1-h baseline activity stood at 6.44.
Regarding `Clc1ccc2nsnc2c1NC1=NCCN1` [Tizanidine hydrochloride], the 1-h baseline activity is -14.
With `COCCc1ccc(OCC(O)CNC(C)C)cc1` (configuration not stated) [Metoprolol tartrate], the 1-h baseline activity was 3.15.
For `CC(=O)Oc1cc2c(s1)CCN(C(C(=O)C1CC1)c1ccccc1F)C2` (configuration not stated) [Prasugrel], the 1-h baseline activity is -2.32.
Regarding `OCc1cc(C(O)CNCCCCCCOCCCCc2ccccc2)ccc1O` (configuration not stated) [Salmeterol xinafoate], the 1-h baseline activity came out at 12.2.
As to `Cc1cc2c(s1)Nc1ccccc1N=C2N1CCN(C)CC1` [Olanzapine], the 1-h baseline activity was found to be 6.18.
In the case of `COc1ccccc1Oc1c(NS(=O)(=O)c2ccc(C(C)(C)C)cc2)nc(-c2ncccn2)nc1OCCO` [Bosentan] it was 1.43; in that of `CCc1nc(N)nc(N)c1-c1ccc(Cl)cc1` [Pyrimethamine], -1.81; in that of `OC(c1cc(C(F)(F)F)nc2c(C(F)(F)F)cccc12)C1CCCCN1` (configuration not stated) [Mefloquine hydrochloride], -2.24.
As for `C[C@@H]1C[C@H]2[C@@H]3CCC4=CC(=O)C=C[C@]4(C)[C@@]3(F)[C@@H](O)C[C@]2(C)[C@@]1(O)C(=O)CO` [Dexamethasone], the 1-h baseline activity was determined as 15.7.
For `O=C1CCc2ccc(OCCCCN3CCN(c4cccc(Cl)c4Cl)CC3)cc2N1` [Aripiprazole], the 1-h baseline activity was 6.58.
`CN(C)C(=N)NC(=N)N` [Metformin hydrochloride]: the 1-h baseline activity was -8.39.
In the case of `CN[C@H]1CC[C@@H](c2ccc(Cl)c(Cl)c2)c2ccccc21` [Sertraline hydrochloride] it was -24.
In the case of `N#Cc1ccc2[nH]cc(CCCCN3CCN(c4ccc5oc(C(N)=O)cc5c4)CC3)c2c1` [Vilazodone hydrochloride] it was -24.2; in that of `CNCc1ccc(-c2[nH]c3cc(F)cc4c3c2CCNC4=O)cc1` [Rucaparib camsylate], -14.5; in that of `C#CCN[C@@H]1CCc2ccccc21` [Rasagiline mesylate], 4.3.
Consider `CCCCCCCN(CC)CCCC(O)c1ccc(NS(C)(=O)=O)cc1` (configuration not stated) [Ibutilide hemifumarate], for which the 1-h baseline activity was -6.03.
Consider `CC(C)COCC(CN(Cc1ccccc1)c1ccccc1)N1CCCC1` (configuration not stated) [Bepridil hydrochloride], for which the 1-h baseline activity was -2.55.
For `OCCN1C[C@H](O)[C@@H](O)[C@H](O)[C@H]1CO` [Miglitol], the 1-h baseline activity was -2.34.
In the case of `CC(=O)Nc1ccc(O)cc1` [Acetaminophen] it was 6.48.
Next, `COc1ccccc1OCC(O)CN1CCN(CC(=O)Nc2c(C)cccc2C)CC1` (configuration not stated) [Ranolazine dihydrochloride]: 8.63.
On to `O=C(O)C[C@H](O)C[C@H](O)/C=C/c1c(C2CC2)nc2ccccc2c1-c1ccc(F)cc1` [Pitavastatin calcium], for which the 1-h baseline activity was -1.53.
In the case of `CC(C)(C(=O)O)c1ccc(C(O)CCCN2CCC(C(O)(c3ccccc3)c3ccccc3)CC2)cc1` (configuration not stated) [Fexofenadine hydrochloride] it was 5.08; in that of `CCCc1nn(C)c2c(=O)[nH]c(-c3cc(S(=O)(=O)N4CCN(C)CC4)ccc3OCC)nc12` [Sildenafil citrate], -12.4.
